Activity calls are given as the source filed them.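 Rule for the calls, unless noted: active = visual image review flags a hit and inhibition of aggregation exceeds 20%; inconclusive = visual hit but inhibition at or below 20%; inactive = no hit on visual image review.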
Assays:
[1] = inhibitors of TNFa-induced NFkB p65 translocation, primary screen, imaging, HUVEC, MLSMR starter and 10KST1 sets (AID 438;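 active = inhibition above 20% together with a positive visual image hit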;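 note: compound added about 3h40 before a 20 min TNFalpha stimulation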;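 for inhibition: signal is the nuclear over cytoplasmic p65 intensity ratio per well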); conditions: HUVEC TNFa-induced p65 nuclear translocation; cell count: measured here: nuclei count (cytotoxicity indicator), at 2.08 µM; inhibition: at 2 µM, stronger effect = higher value, 0% TNFa-plus-vehicle, 100% no-TNFa wells
[2] = reduction of polyQ htt aggregates in cells – imaging, exon1htt(103Q)mCFP cells, high-content imaging, primary screen (AID 483); conditions: exon1htt(103Q)mCFP cell line, aggregate imaging, at 2 µM; inhibition of aggregation: stronger effect = higher value; nuclei count: measured here: cell count, toxicity;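 note: compound exposure lasted 3 days before fixation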;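 for nuclei count: percent of the per-plate median nuclei count of sample wells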
[3] = endothelial E-selectin expression blockers – imaging, HUVEC, immunofluorescence, MLSMR starter and 10KST1 sets, primary screen (AID 487;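 active = visually confirmed hit in the image check and inhibition above 20%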;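 for inhibition: signal is fraction of cell area covered by stained E-selectin grains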;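 for nuclei count: 100% = median nuclei count of all wells on the same plate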); conditions: HUVEC TNFalpha-induced E-selectin immunofluorescence imaging, at 2 µM; inhibition: stronger effect = higher value; nuclei count: measured here: cell number, toxicity
[4] = molecular target: Voltage-gated potassium channel subunit beta-2 (Rattus norvegicus) (UniProt P62483); test: inhibitors of rat Kvbeta2 reductase activity – biochemical, NADPH fluorescence, primary screen (AID 622;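 active = fluorescence slope higher than the sample average by over 3 SD, cut at about -0.22 in these data, passing the limit was not always enough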;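 note: slope of raw intensity against log time taken from 70 to 1610 s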); conditions: recombinant KvBeta, 4-cyanobenzaldehyde reduction, at 10 µM, stronger effect = higher value
[5] = molecular target: Voltage-gated potassium channel subunit beta-2 (Rattus norvegicus) (UniProt P62483); test: enhancers of rat Kvbeta2 NADPH turnover – biochemical, NADPH fluorescence, primary screen (AID 623;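 active = NADPH fluorescence slope more negative than the mean of all samples by about 3 SD, 99.7% confidence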;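 note: fluorescence intensity change per second fitted from 20 to 320 s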); conditions: Recombinant KvBeta, NADPH fluorescence decrease slope, 10 min; at 10 µM; stronger effect = lower value
[6] = molecular target: Alpha-2C adrenergic receptor (Homo sapiens) (UniProt P18825); test: compounds altering alpha2C-coupled GIRK flux – cell-based, HEK293 alpha2C/GIRK1/2, thallium flux, primary screen (AID 624;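 active = fluorescence slope after compound addition differing from the mean of all screened samples at 99.7% confidence, in either direction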;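 note: slope of fluorescence ratio to pre-addition baseline per second over 15 to 24 s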); conditions: thallium flux BTC fluorescence, at 10 µM, actives lie on both sides
[7] = blockers of RIG-like receptor reporter activation – cell-based, Sendai virus stimulus, luciferase, 10K MLSCN set, TLR/RLR signaling modifier project, primary screen (AID 602276;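 active = inhibition at or above 50% at 10 µM; inactive = inhibition below 50%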;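 note: firefly luciferase from ISG56 promoter only with Renilla not read in this screen; 0% = Sendai virus plus DMSO and 100% = medium plus DMSO without virus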); conditions: HEK293 RL24 IRF3 luciferase reporter, at 10 µM, stronger effect = higher value
[8] = TLR3 IRF3 reporter activation blockers – cell-based, poly I:C stimulus, luciferase, 10K MLSCN set, primary screen (AID 602277;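 active = inhibition of the reporter signal at or above 50%; inactive = inhibition below 50%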); conditions: HEK293-TLR3 RL24 IRF3 luciferase reporter, at 10 µM, stronger effect = higher value

Alpha-2C adrenergic receptor (Homo sapiens), sequence (P18825 whole entry, looked up): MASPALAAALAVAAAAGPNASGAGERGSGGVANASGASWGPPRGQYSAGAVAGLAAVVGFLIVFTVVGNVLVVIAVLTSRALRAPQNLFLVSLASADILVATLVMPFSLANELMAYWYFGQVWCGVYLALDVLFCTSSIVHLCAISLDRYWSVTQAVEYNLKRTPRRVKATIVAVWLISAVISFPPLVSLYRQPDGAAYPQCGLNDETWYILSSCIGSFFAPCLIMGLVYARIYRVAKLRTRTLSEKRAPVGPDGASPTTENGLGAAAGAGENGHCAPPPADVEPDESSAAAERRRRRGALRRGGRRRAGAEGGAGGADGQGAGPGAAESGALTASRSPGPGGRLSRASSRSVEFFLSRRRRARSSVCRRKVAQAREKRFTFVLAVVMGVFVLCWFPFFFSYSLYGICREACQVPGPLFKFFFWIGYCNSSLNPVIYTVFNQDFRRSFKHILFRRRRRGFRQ
Voltage-gated potassium channel subunit beta-2 (Rattus norvegicus), sequence (P62483 whole entry, looked up): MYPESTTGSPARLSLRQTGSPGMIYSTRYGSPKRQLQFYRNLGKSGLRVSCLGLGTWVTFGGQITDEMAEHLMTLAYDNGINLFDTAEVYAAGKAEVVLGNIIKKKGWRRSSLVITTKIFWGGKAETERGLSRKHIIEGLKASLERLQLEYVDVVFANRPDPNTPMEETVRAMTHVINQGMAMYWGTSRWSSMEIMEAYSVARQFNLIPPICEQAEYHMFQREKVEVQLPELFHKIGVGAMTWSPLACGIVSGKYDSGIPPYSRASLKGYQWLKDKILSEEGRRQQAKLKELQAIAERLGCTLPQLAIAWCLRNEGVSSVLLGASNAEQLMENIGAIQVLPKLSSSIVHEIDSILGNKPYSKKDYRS

Row | SMILES | cell count [1] | inhibition [1] | inhibition of aggregation [2] | nuclei count [2] | inhibition [3] | nuclei count [3] | fluorescence slope [4] | NADPH fluorescence slope [5] | slope [6] | inhibition [7] | inhibition [8]
1 | Cc1cc(NS(=O)(=O)c2ccc(Nc3nc(-c4sc(N)nc4C)cs3)cc2)no1 | 333 | 5.5% (inactive) | -10.4% (inactive) | 117% | -11.3% (inactive) | 103% | -0.412 (inactive) | -7.5e-05 (inactive) | 0.00495 (inactive) | 6.21% (inactive) | 25.1% (inactive)
2 | Cc1nc2scc(-c3cccs3)c2c(=O)n1-n1cccc1 | 506 | 10.6% (inactive) | 10.9% (inactive) | 102% | -398% (inactive) | 140% | -0.333 (inactive) | 1.9e-05 (inactive) | 0.00572 (inactive) | 4.56% (inactive) | 18.4% (inactive)
3 | CCOC(=O)c1cc(C(C)(C)C)oc1CN | 667 | -1% (inactive) | 1.2% (inactive) | 98.7% | -1.1% (inactive) | 102% | -0.495 (inactive) | -4.4e-05 (inactive) | 0.00475 (inactive) | 15.2% (inactive) | 21.7% (inactive)
4 | Cc1ccc(N(C)C(=O)N2CCN(c3ccccn3)CC2)cc1 | 525 | -0.8% (inactive) | 30.2% (inactive) | 59.5% | -41% (inactive) | 97.6% | -0.59 (inactive) | -2.8e-05 (inactive) | 0.00868 (inactive) | 5.03% (inactive) | 27.2% (inactive)
5 | Cc1ccc(-c2cc(C(F)F)nc(NCC3CCCO3)n2)cc1 (stereo unspecified) | 647 | 1.4% (inactive) | 15.9% (inactive) | 87.5% | -135% (inactive) | 128% | -0.524 (inactive) | 1.3e-05 (inactive) | 0.00547 (inactive) | -25.4% (inactive) | -60.9% (inactive)
6 | CC(=O)C1=C(C)Nc2ncnn2C1c1cccc(OCc2ccccc2)c1 (stereo unspecified) | 610 | 0% (inactive) | 2.1% (inactive) | 103% | -51.7% (inactive) | 122% | -0.559 (inactive) | 4.9e-06 (inactive) | 0.0069 (inactive) | 11.8% (inactive) | 29% (inactive)
7 | COc1cc2c(cc1OC)C(c1cccnc1)CC(=O)N2 (stereo unspecified) | 481 | -7.4% (inactive) | -12.3% (inactive) | 71.7% | -30.8% (inactive) | 117% | -0.513 (inactive) | -2.9e-05 (inactive) | 0.00629 (inactive) | 9.14% (inactive) | 14.4% (inactive)
8 | COCCOC(=O)c1c(C)oc2ccc(NS(=O)(=O)c3ccc(F)cc3)cc12 | 381 | 2.5% (inactive) | 4.7% (inactive) | 123% | 30.2% (inactive) | 93% | -0.613 (inactive) | 2.2e-06 (inactive) | 0.00626 (inactive) | 14.6% (inactive) | 25.3% (inactive)
9 | COc1cccc(C2CC(c3c(Cl)cccc3Cl)n3nc(N)nc3N2)c1 (stereo unspecified) | 568 | 13.8% (inactive) | -23.3% (inactive) | 75.1% | 25.6% (inactive) | 92.1% | -0.504 (inactive) | -1.9e-05 (inactive) | 0.00695 (inactive) | 22.2% (inactive) | 23.9% (inactive)
10 | CCN1CCN(C(=O)C2CC(c3ccc(F)cc3)=NO2)CC1 (stereo unspecified) | 538 | 1.5% (inactive) | 3% (inactive) | 102% | 1.4% (inactive) | 108% | -0.621 (inactive) | -4e-05 (inactive) | 0.00735 (inactive) | -8.44% (inactive) | 20.7% (inactive)
11 | CC1=C(C(N)=O)C(c2ccccn2)n2nc(SCc3ccccc3)nc2N1 (stereo unspecified) | 624 | 3.8% (inactive) | 3.9% (inactive) | 93% | 43.5% (inactive) | 86.4% | -0.316 (inactive) | -8.8e-05 (inactive) | 0.0057 (inactive) | -8.46% (inactive) | 0.00265% (inactive)
12 | Cc1ccc2[nH]c(=O)c(CN(Cc3ccc4c(c3)OCO4)Cc3nnnn3Cc3ccco3)cc2c1 | 638 | 2.2% (inactive) | -15.3% (inactive) | 94.1% | -74.1% (inactive) | 122% | -0.622 (inactive) | -7e-06 (inactive) | 0.00625 (inactive) | 9.33% (inactive) | 12.2% (inactive)
13 | Cc1ccc(N2CC(C)Cn3c2nc2c3c(=O)n(CC(=O)OCc3ccccc3)c(=O)n2C)cc1C (stereo unspecified) | 242 | -3.2% (inactive) | 21.6% (inactive) | 77.7% | -43% (inactive) | 109% | -0.473 (inactive) | -2.8e-05 (inactive) | 0.00778 (inactive) | 28.5% (inactive) | 16.6% (inactive)
14 | CCOc1ccc(-c2nnc(N)s2)cc1 | 432 | -3.8% (inactive) | 29.9% (inactive) | 61.4% | -8.1% (inactive) | 90.5% | -0.493 (inactive) | -0.000137 (inactive) | 0.00563 (inactive) | -27% (inactive) | -78.8% (inactive)
15 | Cc1cc(NC(=O)CSc2nc(CCC3CCCC3)nc3ccccc23)no1 | 400 | 3.5% (inactive) | -13.6% (inactive) | 113% | -41% (inactive) | 90% | -0.449 (inactive) | 4e-06 (inactive) | 0.00867 (inactive) | 8.39% (inactive) | 27.2% (inactive)
16 | O=C(OCn1nnc2ccccc2c1=O)c1cc2ccccc2o1 | 544 | -3.9% (inactive) | 19.5% (inactive) | 76.7% | -10.4% (inactive) | 90.4% | -0.447 (inactive) | -3.1e-05 (inactive) | 0.00552 (inactive) | -2.91% (inactive) | 27.7% (inactive)
17 | CN(C(=O)c1ccco1)c1nnc(C23CC4CC(CC(C4)C2)C3)s1 | 681 | -10% (inactive) | -1.7% (inactive) | 110% | -1.5% (inactive) | 126% | -0.408 (inactive) | -1.5e-05 (inactive) | 0.00459 (inactive) | -30.3% (inactive) | -32.2% (inactive)
18 | Cc1ccccc1CN1CCN(CC(=O)NCc2ccccc2)C1=O | 518 | -20.8% (inactive) | -45.2% (inactive) | 97.7% | -45.7% (inactive) | 114% | -0.42 (inactive) | -0.000111 (inactive) | 0.00614 (inactive) | 2.1% (inactive) | 24.6% (inactive)
19 | CCOc1ccc2ccccc2c1C(=O)N1CCN(c2ccccc2)CC1 | 287 | -3% (inactive) | 41.9% (inactive) | 15.6% | 44.7% (inactive) | 64.1% | -0.423 (inactive) | -1.3e-05 (inactive) | 0.0036 (inactive) | 46.4% (inactive) | 56.3% (active)
20 | COc1ccc(N2CCN(c3ccc(NC(=O)C4CCCCC4)cc3C#N)CC2)cc1 | 676 | -0.6% (inactive) | -30.8% (inactive) | 104% | -14.3% (inactive) | 121% | -0.586 (inactive) | -1.7e-05 (inactive) | 0.00529 (inactive) | 4.18% (inactive) | 7.51% (inactive)
21 | Cc1ccc(-c2nnc3c4ccccc4c(C)nn23)cc1NC(=O)c1ccco1 | 641 | -11% (inactive) | 17.5% (inactive) | 102% | -106% (inactive) | 115% | -0.602 (inactive) | 2.3e-05 (inactive) | 0.00729 (inactive) | -0.847% (inactive) | -4.54% (inactive)
22 | Cc1ccc(-c2noc(COc3ccccc3C)n2)cc1 | 607 | -7.8% (inactive) | 12.3% (inactive) | 110% | 35.1% (inactive) | 129% | -0.484 (inactive) | 1.6e-05 (inactive) | 0.0049 (inactive) | -24.5% (inactive) | -88.2% (inactive)
23 | COCCn1nnnc1C(c1cc2cc(OC)ccc2[nH]c1=O)N1CCC(Cc2ccccc2)CC1 (stereo unspecified) | 247 | -3.5% (inactive) | -2.5% (inactive) | 88.5% | -39.9% (inactive) | 117% | -0.359 (inactive) | 1.6e-05 (inactive) | 0.00322 (inactive) | 14.4% (inactive) | 30.6% (inactive)
24 | CCN(CC(=O)Nc1ccc(S(N)(=O)=O)cc1)S(=O)(=O)c1cc(C)ccc1OC | 432 | -0.3% (inactive) | -6.5% (inactive) | 118% | -51.7% (inactive) | 132% | -0.425 (inactive) | -4.7e-05 (inactive) | 0.0034 (inactive) | -18.9% (inactive) | 19.6% (inactive)
25 | Cc1noc(C)c1CSc1nc2ccccc2s1 | 588 | -2.3% (inactive) | -7.7% (inactive) | 113% | -4.7% (inactive) | 102% | -0.515 (inactive) | 2.9e-05 (inactive) | 0.00595 (inactive) | 4.37% (inactive) | -21.8% (inactive)
26 | COCCn1nnnc1CN1CCC(Cc2ccccc2)CC1 | 513 | -16.4% (inactive) | -12.1% (inactive) | 113% | -71.7% (inactive) | 96.1% | -0.484 (inactive) | -6.1e-05 (inactive) | 0.00482 (inactive) | 12.6% (inactive) | 13.6% (inactive)

Source: PubChem BioAssay
